Here are results for 101 molecules from PubChem BioAssay AID1259343 (VanderVen Lab, College of Veterinary Medicine, Cornell …, 2017).

Among all 6,200 compounds or so, about 2,900 (47%) were called active. The set was probably picked from earlier hits. Some of the results follow. A number with no mark means an inactive call. Rule as the data show it: active = inhibition above about 50%; inactive = the rest.

As usually defined, the inhibition is the change of the read-out against control, counted positive when it falls.

This assay in a line: Mycobacterium tuberculosis growth inhibition, primary screen (AID 1259343). The following applies: inhibition: at 10 µM, stronger effect = higher value; outcome: 10 uM.
For the molecule `CC(O)CN1CCN(C(=O)c2cc(Cl)c(Cl)n2C)CC1` (stereo unspecified), the inhibition was -16.4%.

Regarding `Cc1ccc(-c2n[nH]c(=S)n2N=Cc2ccccc2)cc1`, the inhibition was 55.7% (active).

Turning to `c1ccc(-c2nc(SC(c3ccccc3)c3ccccc3)n[nH]2)cc1`, the inhibition was 22.5%.

Regarding `c1ccc(-c2cc(Sc3nnc(-c4ccncc4)o3)n3ncnc3n2)cc1`, the inhibition is 102% (active).

Regarding `CC(OC1CC(=O)CC2C(=O)c3ccccc3C(=O)C12)c1ccccc1` (stereo unspecified), the inhibition is 94.3% (active).

Regarding `CN(c1ccccc1)S(=O)(=O)c1cccc(NC(=O)C2CC2)c1`, the inhibition was 95% (active).

Consider `CCOc1ccc(Nc2ncnc3c2nnn3C)cc1`, for which the inhibition was 16.3%.

As to `Cc1cc(NC(=O)C2CC2)sc1C(=O)n1ccnc1`, the inhibition was 48.7%.

Consider `O=C(Nc1ccc(-n2cccc2)cc1)C1=CN2CCN(Cc3cscn3)C(=O)N=C2O1`, for which the inhibition was 4.33%.

In the case of `O=C(NN=Cc1ccc(O)cc1)c1cc(C23CC4CC(CC(C4)C2)C3)[nH]n1`, the inhibition is 16.7%.

On to `CCCCCCCCNC(C)C(O)c1ccc(SC(C)C)cc1` (stereo unspecified), for which the inhibition is 3.63%.

On to `CCOC(=O)CCc1c(C)c2ccc(OCc3ccc(C(=O)OC)cc3)c(C)c2oc1=O`, for which the inhibition is 36.8%.

`FC(F)(F)c1ccc(Sc2ncccn2)nc1`: the inhibition is -12%.

For `COc1ccc(C=C2CC3C4CC=C5CC(O)CCC5(C)C4CCC3(C)C2O)cc1` (stereo unspecified), the inhibition was -0.03%.

As to `Cc1nc(C)c(CN2CCC(C(=O)Nc3ccc(-n4cccn4)cc3)CC2)nc1C`, the inhibition was 83.6% (active).

As for `CC(=O)Nc1cccc(CNc2ccc(Br)cn2)c1`, the inhibition was 2.55%.

On to `Cc1cccc(Nc2cc(N3CCN(CCCOc4ccccc4)CC3)ncn2)c1`, for which the inhibition was 50.3% (active).

With `COc1ccccc1CC(=O)N1CCC(n2nc(-c3ccccc3)cc2-c2ccccc2)CC1`, the inhibition was 59.7% (active).

For `CCC(C(=O)Nc1cc(C2CC2)nn1-c1nc(C)cc(=O)[nH]1)c1ccccc1` (stereo unspecified), the inhibition was 100% (active).

As for `COc1ccc(CNS(=O)(=O)c2ccc3c(c2)CCCC3)cc1`, the inhibition was -18%.

Take `C#CCOc1cccc(NC(=O)CSC2CCS(=O)(=O)C2)c1` (stereo unspecified): the inhibition is 84.6% (active).

With `O=S(=O)(Nc1ccc(OC(F)F)c(Cl)c1)c1ccc(F)c(Cl)c1`, the inhibition is -3.78%.

With `NC(Cc1ccc(C(F)(F)F)cc1)c1csc(Nc2nccc(C(F)(F)F)n2)n1` (stereo unspecified), the inhibition is 94.8% (active).

Consider `O=C1CC(=O)CC2(CCCC2)C1`, for which the inhibition was 22.1%.

Regarding `Oc1ccccc1CN1CCCC(Nc2cccc(F)c2)C1` (stereo unspecified), the inhibition was 72.9% (active).

Regarding `CC(=NNS(=O)(=O)c1cc(C)ccc1C)c1ccc2c(c1)Nc1ccccc1S2`, the inhibition is 57.9% (active).

As for `CCCCCn1c(=O)c2c(nc3n2CCN3Cc2ccco2)n(C)c1=O`, the inhibition is 61% (active).

Regarding `Nc1ccc2c(c1)Cc1ccccc1-2`, the inhibition was 0.14%.

In the case of `CCCc1cc(=O)[nH]c(-n2nc(C)cc2NC(=O)c2ccc(C)cc2)n1`, the inhibition is 101% (active).

Take `O=C(CC1SC(=NCc2ccco2)NC1=O)Nc1ccc(OC(F)(F)F)cc1` (stereo unspecified): the inhibition was 21.7%.

Consider `CCCc1cc(Nc2ccc(NC(C)=O)cc2)n2ncc(-c3ccccc3)c2n1`, for which the inhibition is -6.07%.

As to `CC(C)=CCc1c(O)ccc(C(=O)Cc2ccccc2)c1O`, the inhibition was 59.8% (active).

With `Cc1noc(CNc2cc(Cl)ccc2Oc2ccccc2)n1`, the inhibition is 33.9%.

As for `O=[N+]([O-])c1ccc2nc(C(F)(F)F)[nH]c2c1`, the inhibition is 102% (active).

With `CCOC(=O)c1nn(-c2ccccc2)c(=O)cc1NC(=O)c1ccc(C(C)(C)C)cc1`, the inhibition is -13.4%.

On to `C=CCN1C(=O)C(=O)N(CC2CCCCC2)C1=O`, for which the inhibition is 43.2%.

For `CC1CCN(S(=O)(=O)NCCc2ccccc2F)CC1`, the inhibition is 82.6% (active).

As to `CC(C)c1ccc(O)c(NC(=S)NC(=O)c2cncc(Br)c2)c1`, the inhibition was 99.5% (active).

Turning to `CCc1ccc(C2C=C(c3ccc(F)cc3)Nc3nnnn32)cc1` (stereo unspecified), the inhibition is 80.2% (active).

For the molecule `O=[N+]([O-])c1ccc(O)c2ncccc12`, the inhibition is 102% (active).

Consider `COc1ccc(-c2noc(Cc3ccc(F)c(Br)c3)n2)cn1`, for which the inhibition is 58.1% (active).

As to `Cc1cc(OCC(=O)NCc2ccc(-c3ccc(Br)cc3)o2)no1`, the inhibition is 56.9% (active).

For the molecule `O=S(=O)(Nc1ccc(F)c(Cl)c1)c1ccc(Cl)cc1F`, the inhibition was 66.8% (active).

With `NC(Cc1ccc(C(F)(F)F)cc1)c1csc(Nc2ccccn2)n1` (stereo unspecified), the inhibition is 47%.

Take `CN(CC(=O)c1cccc(Br)c1)C1CCCCC1`: the inhibition is 13.2%.

With `CN(CC(O)c1ccccc1F)C(c1ccccc1)c1ccccc1` (stereo unspecified), the inhibition is -46%.

`O=c1ccc(-c2ccccc2)nn1Cc1cccc(Cl)c1`: the inhibition is 92.4% (active).

For `Cc1cc(NC(=O)c2cc3ccccc3o2)n(-c2nc(C)c(C)c(=O)[nH]2)n1`, the inhibition is -29.9%.

For `Cc1ccccc1-c1cnc(C(O)c2ccc(C(C)(C)C)cc2)[nH]1` (stereo unspecified), the inhibition was 49.1%.

For `O=[N+]([O-])c1cc(S(=O)(=O)Nc2cc(Cl)ccc2-n2cncn2)ccc1Cl`, the inhibition is 67.4% (active).

Turning to `N#Cc1ccc(-c2ccc(OCC(=O)c3ccc4c(c3)CC(=O)N4)cc2)cc1`, the inhibition is 39.1%.

As for `CCCOC1CCCN(Cc2nc(-c3cccc(Cl)c3)no2)C1` (stereo unspecified), the inhibition was 68.8% (active).

With `CC(=O)c1cccc(CN2CCC(C(=O)Nc3ccc(Oc4ccccc4F)cc3)CC2)c1`, the inhibition result was “inactive”.

With `NC1=NC(=O)C(CC(=O)Nc2ccc(SC(F)(F)C(F)(F)C(F)(F)F)cc2)S1` (stereo unspecified), the inhibition is 35.5%.

In the case of `CCc1ccc(N2C(=O)C3N=NN(Cc4cccc(C)c4)C3C2=O)cc1` (stereo unspecified), the inhibition is 67.8% (active).

In the case of `N#CCc1cc(-c2ccc(Cl)cc2)on1`, the inhibition was 72.6% (active).

On to `CCCCn1c(O)c(C=Nc2ccccc2C(=O)O)c(C)c(C#N)c1=O`, for which the inhibition was -10.6%.

`Cc1ccc(S(=O)(=O)CC(=O)Nc2sc3c(c2-c2nc4ccccc4s2)CCN(C)C3)cc1`: the inhibition was -29.9%.

Take `COC(=O)C1CCC2C3CC=C4CC(O)CCC4(C)C3CCC12C` (stereo unspecified): the inhibition is 79.9% (active).

As to `Cc1ccc(CSc2nc(CC(=O)NCC(C)C)cs2)cc1`, the inhibition is 58.9% (active).

`COc1ccc(NC(=O)N2CCN(CCCOC(c3ccc(Cl)cc3)c3ccc(Cl)cc3)CC2)cc1`: the inhibition was 10.1%.

As to `Cc1ccccc1OCC(=O)N1CCOC(COCc2ccccc2F)C1` (stereo unspecified), the inhibition was 72.4% (active).

As to `CS(=O)c1c(Cl)cccc1NC(=O)N1CCN(c2ncc(Cl)cc2Cl)CC1` (stereo unspecified), the inhibition was -25.6%.

`CCC(=O)NC(=S)Nc1ccc(C(=O)NC(C)(C)C)cc1`: the inhibition was 37.3%.

As for `Cc1nc2scc(-c3cccs3)c2c(=S)[nH]1`, the inhibition is 85.4% (active).

As for `CNC(=O)COc1ccc(-c2cccc(-n3cccn3)c2)cc1`, the inhibition was 54.7% (active).

For `COc1ccc2c(Cl)c(C(=O)O)sc2c1Cl`, the inhibition is 19.7%.

For the molecule `C(=NNc1ccc2ccccc2n1)c1cccs1`, the inhibition was 39.2%.

In the case of `COc1cccc(CN2N=NC3C(=O)N(c4ccc(OC)c(Cl)c4)C(=O)C32)c1` (stereo unspecified), the inhibition is 102% (active).

Take `CCS(=O)(=O)N1CCC(C(=O)Nc2nc(-c3ccc(Br)cc3)cs2)CC1`: the inhibition was 33.8%.

In the case of `O=C1N(c2ccccc2)C(c2ccco2)C1(F)F` (stereo unspecified), the inhibition was 40.3%.

Regarding `S=c1nc(-c2ccc(Br)cc2)[nH][nH]1`, the inhibition is -31.4%.

In the case of `CC(C)c1ccc(Nc2nnc(SCCO)s2)cc1`, the inhibition was 25.5%.

On to `Cc1cc(NC(=O)CNC(c2ccccn2)C(C)C)ccc1Cl` (stereo unspecified), for which the inhibition is 79.4% (active).

For the molecule `CSc1nc(NCC(C)C)c2cnn(CCNC(=O)CC(C)C)c2n1`, the inhibition was -2.36%.

With `CCCc1nc(N2CCNCC2)c2c(C)nn(-c3ccc(F)cc3)c2n1`, the inhibition was 42%.

As for `c1cnc(N2CCN(Cc3csc(-c4cccs4)n3)CC2)nc1`, the inhibition was 40.8%.

In the case of `COc1ccc(COc2ccc(Cl)cc2C(N)=O)cc1F`, the inhibition was 27.6%.

As for `Cc1cc(=O)[nH]c(-n2nc(C3CC3)cc2NC(=O)c2ccccc2Cl)n1`, the inhibition was 101% (active).

For the molecule `O=C(Nc1ccc(N2CCN(C(=O)c3ccc(-c4cccc(Cl)c4)s3)CC2)nc1)c1ccco1`, the inhibition was 38.5%.

As to `Fc1ccc(NN=Cc2ccc(F)c(F)c2)c(F)c1`, the inhibition was 40.3%.

Take `CCC(=O)NCC1CN(c2ccc(OC)cc2)C(=O)O1` (stereo unspecified): the inhibition is 83% (active).

Take `Oc1cc(-c2cccc3c2Sc2ccccc2S3)cc2c1OCCNC2`: the inhibition was 22%.

As for `Cc1cc(C(=O)N2CCC(C(=O)Nc3ccc(Oc4ccccc4F)cc3)CC2)c(C)o1`, the inhibition entry was “inactive”.

Regarding `CN(Cc1ccc2nonc2c1)c1nccc(CCC(F)(F)F)n1`, the inhibition was 31.6%.

Consider `CC(C)N(CC(=O)N(CCc1c[nH]c2ccccc12)Cc1ccc(C(C)(C)C)cc1)CC(O)COCc1ccco1` (stereo unspecified), for which the inhibition is 53.8% (active).

Take `O=C(Nc1ccc(Cl)cc1)N1CCC1c1ccccc1F` (stereo unspecified): the inhibition is -6.67%.

Take `Cc1sc2nc(-c3cccnc3)nc(NC(C)C(C)C)c2c1C` (stereo unspecified): the inhibition is -13.7%.

Turning to `O=[N+]([O-])c1ccc(Sc2ccc([N+](=O)[O-])cc2)cc1`, the inhibition is 57.3% (active).

`O=C(c1ccco1)N1CCC(CCc2ccc(-c3ccccc3)cc2)CC1`: the inhibition is 81% (active).

Regarding `Oc1ccc(Br)cc1-c1nc2cnccn2c1NC1CCCC1`, the inhibition is 37.9%.

On to `CN(C)P(=Nc1ccc([N+](=O)[O-])cc1Br)(N(C)C)C(C)(C)C`, for which the inhibition is 11%.

Take `CCCCc1ccc(NC2=NC(C)(C)CS2)cc1`: the inhibition is 89.8% (active).

As for `CN(C)C(=O)N1CCC(C(=O)Nc2ccc(Oc3ccccc3)cc2)CC1`, the inhibition was 81.9% (active).

As to `CN=c1scc(-c2ccco2)n1N=Cc1cc(Br)c(O)c(OC)c1`, the inhibition was 82.5% (active).

On to `CCC(=O)Nc1c(-c2cc(C)cc(C)c2)nc2cc(C)ccn12`, for which the inhibition is 5.69%.

Consider `COc1ccc2c(c1)OCC(Cc1ccc(OC)c(OC(C)=O)c1)C2=O` (stereo unspecified), for which the inhibition was 96.6% (active).

Consider `CSc1nnc(SCc2ccc([N+](=O)[O-])cc2)s1`, for which the inhibition is -12.4%.

On to `CCOC(=O)c1nnc2n(c1=O)CCN2c1ccc(OC)cc1`, for which the inhibition is 31.9%.

As for `O=C(Nc1nnc(C(F)(F)F)s1)C1(c2cccc(Cl)c2)CC1`, the inhibition is 86.3% (active).

As for `CCCCC(CC)CNc1ncnc2sccc12` (stereo unspecified), the inhibition is 59.1% (active).
